Measurements from paper PMC11006913.
Where a chain is given by its changes, count along the chain named.

What was measured:
Assay in all cases: PBM; 200 nM protein, PBS
Settings in all cases: dsDNA, one strand shown
[1] = molecular target: ALX4 (Homo sapiens, UniProt Q9H161 200-286)
[2] = molecular target: ALX4 (Homo sapiens, UniProt Q9H161 200-286, Q225E)
[3] = molecular target: ALX1 (Homo sapiens, UniProt Q15699 118-204, L144V)
[4] = molecular target: ALX1 (Homo sapiens, UniProt Q15699 118-204, L144R)
Chain of ALX1 (Homo sapiens, UniProt Q15699 118-204, L144R) (Q15699 118-204 L144R): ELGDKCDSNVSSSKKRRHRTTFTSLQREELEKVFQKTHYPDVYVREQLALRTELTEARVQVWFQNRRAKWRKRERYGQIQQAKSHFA

[5] = molecular target: ALX1 (Homo sapiens, UniProt Q15699 118-204)
Chain of ALX1 (Homo sapiens, UniProt Q15699 118-204) (Q15699 118-204): as the sequence (Q15699 118-204 L144R) above, with R27L counted along it

[6] = molecular target: ALX3 (Homo sapiens, UniProt O95076 139-225, N203Q)
Chain of ALX3 (Homo sapiens, UniProt O95076 139-225, N203Q) (O95076 139-225 N203Q): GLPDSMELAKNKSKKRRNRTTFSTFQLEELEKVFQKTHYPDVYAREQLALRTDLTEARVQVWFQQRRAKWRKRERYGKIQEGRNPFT

[7] = molecular target: ALX3 (Homo sapiens, UniProt O95076 139-225)
Chain of ALX3 (Homo sapiens, UniProt O95076 139-225) (O95076 139-225): as the sequence (O95076 139-225 N203Q) above, with Q65N counted along it

[8] = molecular target: ALX3 (Homo sapiens, UniProt O95076 139-225, L168Q)
Chain of ALX3 (Homo sapiens, UniProt O95076 139-225, L168Q) (O95076 139-225 L168Q): as the sequence (O95076 139-225 N203Q) above, with L30Q, Q65N counted along it

[9] = molecular target: ALX3 (Homo sapiens, UniProt O95076 139-225, L168V)
Chain of ALX3 (Homo sapiens, UniProt O95076 139-225, L168V) (O95076 139-225 L168V): as the sequence (O95076 139-225 N203Q) above, with L30V, Q65N counted along it

[10] = molecular target: ALX3 (Homo sapiens, UniProt O95076 139-225, N203S)
Chain of ALX3 (Homo sapiens, UniProt O95076 139-225, N203S) (O95076 139-225 N203S): as the sequence (O95076 139-225 N203Q) above, with Q65S counted along it

[11] = molecular target: T1, PAX4 (Homo sapiens, UniProt O43316 9-242, R200K)
T1 sequence: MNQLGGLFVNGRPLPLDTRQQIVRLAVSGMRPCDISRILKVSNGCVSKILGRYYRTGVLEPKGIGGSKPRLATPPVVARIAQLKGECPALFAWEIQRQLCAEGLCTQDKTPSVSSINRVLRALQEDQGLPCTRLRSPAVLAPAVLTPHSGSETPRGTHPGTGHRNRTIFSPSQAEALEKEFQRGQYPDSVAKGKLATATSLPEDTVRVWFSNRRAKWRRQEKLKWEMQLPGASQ

[12] = molecular target: T2, PAX4 (Homo sapiens, UniProt O43316 9-242)
T2 sequence: T1 sequence with K192R

[13] = molecular target: HOXB6 (Homo sapiens, UniProt P17509 132-218, K202E)
Chain of HOXB6 (Homo sapiens, UniProt P17509 132-218, K202E) (P17509 132-218 K202E): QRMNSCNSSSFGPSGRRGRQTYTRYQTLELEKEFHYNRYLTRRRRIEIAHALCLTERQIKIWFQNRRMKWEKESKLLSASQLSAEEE

[14] = molecular target: MSX2 (Homo sapiens, UniProt P35548 130-214, R199I)
Chain of MSX2 (Homo sapiens, UniProt P35548 130-214, R199I) (P35548 130-214 R199I): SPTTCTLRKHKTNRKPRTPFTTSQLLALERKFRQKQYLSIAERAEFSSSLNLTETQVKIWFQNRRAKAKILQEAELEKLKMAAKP

[15] = molecular target: T3, PAX4 (Homo sapiens, UniProt O43316 9-242, R200Q)
T3 sequence: T1 sequence with K192Q

[16] = molecular target: T4, PAX4 (Homo sapiens, UniProt O43316 9-242, F177V)
T4 sequence: T1 sequence with F169V, K192R

[17] = molecular target: MSX2 (Homo sapiens, UniProt P35548 130-214)
Chain of MSX2 (Homo sapiens, UniProt P35548 130-214) (P35548 130-214): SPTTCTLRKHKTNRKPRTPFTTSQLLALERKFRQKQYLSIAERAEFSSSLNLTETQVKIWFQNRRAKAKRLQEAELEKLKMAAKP

[18] = molecular target: T5, PAX4 (Homo sapiens, UniProt O43316 9-242, F177Y)
T5 sequence: T1 sequence with F169Y, K192R

[19] = molecular target: MSX2 (Homo sapiens, UniProt P35548 130-214, F161Y)
Chain of MSX2 (Homo sapiens, UniProt P35548 130-214, F161Y) (P35548 130-214 F161Y): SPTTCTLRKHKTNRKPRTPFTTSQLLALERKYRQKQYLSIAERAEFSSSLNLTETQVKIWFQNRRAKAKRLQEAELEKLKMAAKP

[20] = molecular target: T6, PAX4 (Homo sapiens, UniProt O43316 9-242, R227W)
T6 sequence: T1 sequence with K192R, R219W

[21] = molecular target: HOXB6 (Homo sapiens, UniProt P17509 132-218)
Chain of HOXB6 (Homo sapiens, UniProt P17509 132-218) (P17509 132-218): as the sequence (P17509 132-218 K202E) above, with E71K counted along it

Chain of ALX4 (Homo sapiens, UniProt Q9H161 200-286) (Q9H161 200-286): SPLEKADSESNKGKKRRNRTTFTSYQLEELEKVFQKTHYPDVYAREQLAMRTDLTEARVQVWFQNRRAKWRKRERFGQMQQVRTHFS
Chain of ALX4 (Homo sapiens, UniProt Q9H161 200-286, Q225E) (Q9H161 200-286 Q225E): as the sequence (Q9H161 200-286) above, with Q26E counted along it
Chain of ALX1 (Homo sapiens, UniProt Q15699 118-204, L144V) (Q15699 118-204 L144V): as the sequence (Q15699 118-204 L144R) above, with R27V counted along it

CCTAGAGA
binding signal [1]: 8.06 upbm affinity estimate (log intensity, higher = more binding, comparable within an allelic series)
binding signal [2]: 8.18 upbm affinity estimate (log intensity, higher = more binding, comparable within an allelic series)

AATTTTCA
binding signal [1]: 11.5 upbm affinity estimate (log intensity, higher = more binding, comparable within an allelic series)
binding signal [2]: 10.4 upbm affinity estimate (log intensity, higher = more binding, comparable within an allelic series)
binding signal [3]: 9.64 upbm affinity estimate (log intensity, higher = more binding, comparable within an allelic series)
binding signal [4]: 9.33 upbm affinity estimate (log intensity, higher = more binding, comparable within an allelic series)
binding signal [5]: 10 upbm affinity estimate (log intensity, higher = more binding, comparable within an allelic series)

CCCCTCTC
binding signal [1]: 8.15 upbm affinity estimate (log intensity, higher = more binding, comparable within an allelic series)
binding signal [2]: 8.2 upbm affinity estimate (log intensity, higher = more binding, comparable within an allelic series)

GAGAGCGC
binding signal [1]: 7.97 upbm affinity estimate (log intensity, higher = more binding, comparable within an allelic series)
binding signal [2]: 8.13 upbm affinity estimate (log intensity, higher = more binding, comparable within an allelic series)
binding signal [6]: 7.72 upbm affinity estimate (log intensity, higher = more binding, comparable within an allelic series)
binding signal [7]: 7.6 upbm affinity estimate (log intensity, higher = more binding, comparable within an allelic series)
binding signal [8]: 7.75 upbm affinity estimate (log intensity, higher = more binding, comparable within an allelic series)
binding signal [9]: 7.76 upbm affinity estimate (log intensity, higher = more binding, comparable within an allelic series)
binding signal [10]: 7.72 upbm affinity estimate (log intensity, higher = more binding, comparable within an allelic series)

CCTAGGAC
binding signal [1]: 7.82 upbm affinity estimate (log intensity, higher = more binding, comparable within an allelic series)
binding signal [2]: 8.1 upbm affinity estimate (log intensity, higher = more binding, comparable within an allelic series)

CAGCCCGC
binding signal [11]: 9.17 upbm affinity estimate (log intensity, higher = more binding, comparable within an allelic series)
binding signal [12]: 9.23 upbm affinity estimate (log intensity, higher = more binding, comparable within an allelic series)
binding signal [13]: 9 upbm affinity estimate (log intensity, higher = more binding, comparable within an allelic series)
binding signal [14]: 9.36 upbm affinity estimate (log intensity, higher = more binding, comparable within an allelic series)
binding signal [15]: 9.12 upbm affinity estimate (log intensity, higher = more binding, comparable within an allelic series)
binding signal [16]: 9.04 upbm affinity estimate (log intensity, higher = more binding, comparable within an allelic series)
binding signal [17]: 9.33 upbm affinity estimate (log intensity, higher = more binding, comparable within an allelic series)
binding signal [18]: 8.99 upbm affinity estimate (log intensity, higher = more binding, comparable within an allelic series)
binding signal [19]: 9.37 upbm affinity estimate (log intensity, higher = more binding, comparable within an allelic series)
binding signal [20]: 9.09 upbm affinity estimate (log intensity, higher = more binding, comparable within an allelic series)
binding signal [21]: 8.96 upbm affinity estimate (log intensity, higher = more binding, comparable within an allelic series)
